Active and inactive are the calls of the source. Calls follow the shape of the dose curve; as a rule, active = well fitted curve in the direction sought with a large enough effect; inactive = no such curve, though single readings can be large or run the other way. Where a SMILES comes first, the peptide text is derived from it. [ ]: non-standard residue; d: D form. Orn = NCCC[C@H](N)C(=O)O
Assay: qHTS profiling of inhibitors of Plasmodium falciparum (3D7) proliferation (acoustic dispense)
Conditions: P. falciparum 3D7 in erythrocytes, SYBR Green, 72 h; series mostly up to 49.8 µM; activity change: at the top concentration
Description: Plasmodium falciparum is a virulent malarial parasite that kills 1-2 million people worldwide each year. Transmitted by mosquitoes, the sporozoite form of the parasite enters the blood stream to infect hepatocytes, where they become merozoites that infect red blood cells (erythrocytes). Within erythrocytes, merozoites begin a […] cycle of growth and division, after which the parasite is released to infect new red blood cells. Gametocytes, which form within erythrocytes as well, circulate in the bloodstream and are ingested by the mosquito, thereby completing the life cycle. To profile malarial isolates for differential chemical responses and to identify inhibitors of malarial growth, an assay that measures P. falciparum growth and replication within erythrocytes was employed. This assay uses a DNA binding fluorescent dye (SYBR Green) to detect parasite DNA following cell lysis. Because mature erythrocytes lack DNA, only Plasmodium-derived DNA is detected.
The SYBR Green viability assay was adapted from a method described previously (Plouffe et al., 2008). For screening 3 ul culture medium was dispensed into 1536 well black clear bottom plates (Aurora Biotechnologies) using a Multidrop Combi (Thermo Fisher Scientific Inc.), 23 nL of compounds in DMSO were added by an acoustic dispenser (EDC Biosystems), and 5 ul of erythrocytes infected with P. falciparum (0.3% parasitemia, 2.5% hematocrit final concentration) were added. The plates were incubated at 37 C in a humidified incubator in 5% CO2 for 72 h, and 2 ul lysis buffer (20 mM Tris HCl, 10 mM EDTA, 0.16% saponin, 1.6% triton X, 10X SYBR Green I supplied as 10,000X […] by Invitrogen) was added to each well. The plates were mixed for 25 sec with gentle shaking and incubated overnight at room temperature in the dark. The following morning, fluorescence intensity at 485(14) nm excitation and 535(25) nm emission wavelengths was measured on an EnVision (Perkin Elmer) plate reader. Plate reads were normalized relative to the control inhibitor (0.29 uM artemisinin) and vehicle (DMSO) wells present on each plate and then corrected by an algorithm using vehicle-only control plates at the beginning and end of the compound plate stack.

Activity change, inactive:
O=C1C(=O)c2ccccc2C(O)=C1C1CCC(c2ccc(Cl)cc2)CC1 (stereo not given) 0.134%
COc1cc2c(Oc3ccc(NC(=O)C4(C(=O)Nc5ccc(F)cc5)CC4)cc3F)ccnc2cc1OCCCN1CCOCC1 6.54%
O[C@H](c1cc(C(F)(F)F)nc2c(C(F)(F)F)cccc12)[C@H]1CCCCN1 0.467% [at 23.2 µM]
NC(=NCCCCCCN=C(N)N=C(N)Nc1ccc(Cl)cc1)N=C(N)Nc1ccc(Cl)cc1 6.59%
CC(Sc1nc2ccccc2[nH]1)C(=O)NN=Cc1cc(Br)ccc1O (stereo not given) 28.2% [at 4.15 µM]
C[C@H]1Cc2c([nH]c3cc(Cl)c(F)cc23)[C@@]2(N1)C(=O)Nc1ccc(Cl)cc12 -3.95%
O=C1c2c(O)ccc(O)c2C(=O)c2c(NCCNCCO)ccc(NCCNCCO)c21 -8.46%
CC[C@H]1OC(=O)[C@H](C)C(=O)[C@H](C)[C@@H](O[C@H]2O[C@H](C)C[C@H](N(C)C)[C@@H]2O)[C@](C)(OC)C[C@@H](C)C(=O)[C@H](C)[C@H]2N(CCCCn3cnc(-c4cccnc4)c3)C(=O)O[C@]12C 0.612%
COC1=C2C[C@@H](C)C[C@H](OC)[C@@H](O)[C@@H](C)C=C(C)[C@H](OC(N)=O)[C@@H](OC)C=CC=C(C)C(=O)NC(=CC1=O)C2=O -1.59%
CC[C@]1(O)C[C@H]2CN(CCC3=c4ccccc4=N[C]3[C@@](C(=O)OC)(c3cc4c(cc3OC)N(C)[C@H]3[C@@](O)(C(N)=O)[C@H](O)[C@]5(CC)C=CCN6CC[C@]43[C@@H]65)C2)C1 11.8%
C#Cc1cccc(Nc2ncnc3cc(OC)c(OCCCCCCC(=O)NO)cc23)c1 -0.748%
CCCCCCCCCCOc1cc2c(=O)c(C(=O)OCC)c[nH]c2cc1OCC -1.42%
C[C@H]1c2cccc(O)c2C(O)=C2C(=O)[C@]3(O)C(O)=C(C(N)=O)C(=O)[C@@H](N(C)C)[C@@H]3[C@@H](O)[C@@H]21 -0.335%
FC(F)c1nc2ccccc2n1-c1nc(N2CCOCC2)nc(N2CCOCC2)n1 4.59%
Cc1cn[nH]c1 0.616%
Cn1c2ccccc2c2c3c(c4c5ccccc5n(CCC#N)c4c21)CNC3=O 26.1%
Nc1cccc(-c2csc(NC(=O)CCCCCCC(=O)NO)n2)c1 -1.85%
CCN[C@H]1C[C@H](C)S(=O)(=O)c2sc(S(N)(=O)=O)cc21 -1.4%
COc1cc(C)c2c(Oc3cccc(C(F)(F)F)c3)c(OC)cc(NCCCC(C)N)c2n1 (stereo not given) -2.94%
O=C1c2ccccc2-[n+]2ccc3c([nH]c4ccccc43)c21 9.49%
COc1cc(NC(C)CCCN)c2ncccc2c1 (stereo not given) 0.981%
COC(=O)c1ccc2c(C(=Nc3ccc(N(C)C(=O)CN4CCN(C)CC4)cc3)c3ccccc3)c(O)[nH]c2c1 25.2%
OB1OCc2cc(F)ccc21 5.24%
C[C@@H](Oc1ccc2[nH]nc(C=Cc3cnn(CCO)c3)c2c1)c1c(Cl)cncc1Cl -0.856%
CCC[C@H](Nc1nc(-c2ccc(NC(=O)NCC)c(OC)c2)ncc1C)c1cccnc1 1.52%
COC(=O)[C@]12CCC(C)(C)C[C@@H]1[C@@H]1C(=O)C=C3[C@@]4(C)C=C(C#N)C(=O)C(C)(C)[C@@H]4CC[C@@]3(C)[C@]1(C)CC2 58.1%
Cn1c(=O)c(-c2c(Cl)cccc2Cl)cc2cnc(Nc3cccc(C(=O)O)c3)nc21 4.94%
CC(C)N=C(N)N=C(N)Nc1ccc(Cl)cc1 0.148%
Cn1cc(C2=C(c3c4n(c5ccccc35)CCC(CN)C4)C(=O)NC2=O)c2ccccc21 (stereo not given) 2.82%
Cn1c(=O)n(-c2ccc(C(C)(C)C#N)cc2)c2c3cc(-c4cnc5ccccc5c4)ccc3ncc21 0.256%
CC(C)C[C@@H]1NC(=O)[C@H](CCCN)NC(=O)[C@H](C(C)C)NC(=O)[C@@H]2CCCN2C(=O)[C@@H](Cc2ccccc2)NC(=O)[C@H](CC(C)C)NC(=O)[C@H](CCCN)NC(=O)[C@H](C(C)C)NC(=O)[C@@H]2CCCN2C(=O)[C@@H](Cc2ccccc2)NC1=O (cyclo(V[Orn]L[dF]PV[Orn]L[dF]P)) 1.28%
O=C1NC(=O)C(=Cc2ccc3nccc(-c4ccncc4)c3c2)S1 1.47%
COc1ccc(-c2cc3c(C)nc(N)nc3n(C3CCC(OCCO)CC3)c2=O)cn1 (stereo not given) -1.59%
CN[C@@H](C)C(=O)N[C@H]1CCCC[C@H]2CC[C@@H](C(=O)N[C@@H](c3ccccc3)c3cn(CCCCc4ccc(CCCCn5cc([C@@H](NC(=O)[C@@H]6CC[C@@H]7CCCC[C@H](NC(=O)[C@H](C)NC)C(=O)N76)c6ccccc6)nn5)cc4)nn3)N2C1=O 0.436%
CN(Cc1cnc2nc(N)nc(N)c2n1)c1ccc(C(=O)N[C@@H](CCC(=O)O)C(=O)O)cc1 -0.179%
COCCn1c2c([n+](Cc3cnccn3)c1C)C(=O)c1ccccc1C2=O 0.59%
CC[C@@]1([C@@H]2O[C@@H]([C@H]3O[C@@](O)(CO)[C@H](C)C[C@H]3C)C[C@H]2C)CC[C@H]([C@]2(C)CC[C@]3(C[C@H](O)[C@@H](C)[C@@H]([C@@H](C)[C@@H](OC)[C@H](C)C(=O)O)O3)O2)O1 -0.944% [at 23.2 µM]
CC(=NNC(=S)N1CCC1)c1ccccn1 -1.01%
CCC(=O)N1CCN(c2ccc(-n3c(=O)ccc4cnc5ccc(-c6cnc7ccccc7c6)cc5c43)cc2C(F)(F)F)CC1 0.958%
CN(C(=O)OC(C)(C)C)[C@@H](Cc1ccc(O[S+](=O)([O-])c2cccc3cnccc23)cc1)C(=O)N1CCN(C(=O)OCc2ccccc2)CC1 0.844%
